# Experimental data taken from PubChem BioAssay (Tox21).
# Inconclusive results are not listed. Entries that show only a call come without a potency. Activity calls are given as the source filed them. Unless noted, calls follow the shape of the dose curve; as a rule, active = well fitted curve in the direction sought with a large enough effect in the repeat runs; inconclusive = weak or mixed curves; inactive = no such curve, though single readings can be large; an effect the other way counts as inactive or inconclusive.
# What was measured:
# [1] = qHTS assay to identify small molecule antagonists of the estrogen receptor alpha (ER-alpha) signaling pathway using the BG1 cell line in the presence of 0.1 nM 17-beta-estradiol - cell viability counter screen (AID 1259241); conditions: VM7Luc4E2 (BG1) viability, CellTiter-Fluor protease, 22 h, 0.1 nM estradiol agonist added; series mostly up to 92.4 µM; also: nearly all actives have a fitted effect of over 40% in size
# Procedure, shortened: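 Following 5 days in phenol red-free medium with charcoal-stripped serum, VM7Luc4E2 cells received test compounds alongside 0.1 nM 17beta-estradiol (final) at 37C for 22 hr. Live cells were then quantified via protease-substrate fluorescence.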
# [2] = qHTS assay to identify small molecule antagonists of the androgen receptor (AR) signaling pathway using the MDA cell line in the presence of 0.5 nM R1881 - cell viability counter screen (AID 1259242); conditions: MDA-kb2 viability, CellTiter-Fluor protease fluorescence, 16 h; series mostly up to 92.4 µM; also: nearly all actives have a fitted effect of over 45% in size
# Procedure, shortened: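 Concentration-response screen of compounds for toxicity in MDA-kb2 reporter cells: 16 hr at 37C with 0.5 nM R1881, endpoint live-cell protease fluorescence measured in the reporter wells.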
# [3] = qHTS assay to identify small molecule phospholipidosis (PLD) inducers (AID 1259344; active = well fitted curve in the direction sought with a large enough effect; an effect the other way counts as inactive or inconclusive); conditions: HepG2 phospholipidosis, LipidTOX Red imaging, 24 h; series mostly up to 38.3 µM
# Procedure, shortened: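 Read-out is LipidTOX Red fluorescence (ex 595/em 615) imaged in HepG2 cells after 24 h compound exposure at 37 C, with Hoechst nuclear counterstain (ex 352/em 461) allowing per-cell normalisation.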
# [4] = qHTS assay to identify small molecule HDAC inhibitors (AID 1259364); conditions: HCT-116 HDAC-Glo I/II luminescence, 2 h; series mostly up to 92.4 µM;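 also: wild-type HCT-116 cells with endogenous class I/II HDAC activity; top concentration of the series differs between compounds; nearly all actives have a fitted effect of over 45% in size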
# Procedure, shortened: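 Screening used wild-type human colon HCT-116 cells incubated overnight, dosed with compounds for 2 hours, and assayed with a homogeneous luminogenic HDAC I/II reagent for 30 minutes at room temperature.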
# [5] = qHTS assay to identify small molecule HDAC inhibitors - cell viability counter screen (AID 1259365); conditions: HCT-116 viability, CellTiter-Glo ATP luminescence, 2 h; series mostly up to 92.4 µM; also: nearly all actives have a fitted effect of over 50% in size
# Procedure, shortened: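 HCT-116 wild-type, overnight attachment; 2hr drug exposure, 37C; CellTiter-Glo luminescent ATP readout after 30min RT.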
# [6] = qHTS assay to identify small molecule agonists of the sonic hedgehog signaling (Shh) pathway - cell viability counter screen (AID 1259366); conditions: NIH/3T3 Gli1-Luc viability, CellTiter-Fluor, 24 h; series mostly up to 92.4 µM; also: nearly all actives have a fitted effect of over 50% in size
# Procedure, shortened: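 Compounds in DMSO were pin-transferred onto 3T3 Gli1-Luc cells that had settled 4hr; plates then stood 24hr at 37C and 5% CO2. One hour before the end, CellTiter-Fluor was added and fluorescence recorded.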
# [7] = qHTS assay to identify small molecule antagonists of the sonic hedgehog signaling (Shh) pathway - cell viability counter screen (AID 1259367); conditions: NIH/3T3 Gli1-Luc viability, CellTiter-Fluor, 24 h; series mostly up to 92.4 µM; also: nearly all actives have a fitted effect of over 55% in size
# Procedure, shortened: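 Fluorescence read-out (CellTiter-Fluor, 1 hr at 37C) taken after 23 hr compound treatment of 3T3 Gli1-Luc cells stimulated with conditioned medium. Cells were seeded at 2,000 per well and pre-incubated 4 hr.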
# [8] = qHTS assay to identify small molecule agonists of the sonic hedgehog signaling (Shh) pathway (AID 1259368; calls by dose curve;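 also: NIH/3T3-derived 3T3Gli1-Luc cells carrying a stable Gli1-driven firefly luciferase reporter; nearly all actives have a fitted effect of over 15% in size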); conditions: NIH/3T3 Gli1-Luc reporter, luciferase, 24 h, hits give high values; series mostly up to 92.4 µM
# Procedure, shortened: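 Hedgehog pathway agonism scored by increased firefly luciferase luminescence in 3T3Gli1-Luc cells treated 24 hr at 37 C; detection used a 30 min room-temperature reagent incubation.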
# [9] = qHTS assay to identify small molecule antagonists of the sonic hedgehog signaling (Shh) pathway (AID 1259369; calls by dose curve; also: nearly all actives have a fitted effect of over 45% in size; also: potency is read from the fitted curve at half-maximal effect); conditions: NIH/3T3 Gli1-Luc reporter, Shh antagonist, luminescence 24 h; series mostly up to 92.4 µM
# Procedure, shortened: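 NIH/3T3 stable Gli1-Luc clone, 2,000 cells/well, 4hr settle; cpd + conditioned medium 24hr; Luc reagent 30min RT; luminescence.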
# [10] = molecular target: Estrogen receptor beta (Homo sapiens) (UniProt Q92731); experiment: qHTS assay to identify small molecule agonists of the estrogen receptor beta (ER-beta) signaling pathway (AID 1259377; active = well fitted activation curve with a large enough effect in the signal ratio in the repeat runs, not every such curve was filed as active; the % refers to the signal ratio); conditions: ER-beta-UAS-bla HEK293T, beta-lactamase FRET ratio, 16 h; series mostly up to 92.4 µM
# Estrogen receptor beta (Homo sapiens), sequence (Q92731 whole entry, looked up): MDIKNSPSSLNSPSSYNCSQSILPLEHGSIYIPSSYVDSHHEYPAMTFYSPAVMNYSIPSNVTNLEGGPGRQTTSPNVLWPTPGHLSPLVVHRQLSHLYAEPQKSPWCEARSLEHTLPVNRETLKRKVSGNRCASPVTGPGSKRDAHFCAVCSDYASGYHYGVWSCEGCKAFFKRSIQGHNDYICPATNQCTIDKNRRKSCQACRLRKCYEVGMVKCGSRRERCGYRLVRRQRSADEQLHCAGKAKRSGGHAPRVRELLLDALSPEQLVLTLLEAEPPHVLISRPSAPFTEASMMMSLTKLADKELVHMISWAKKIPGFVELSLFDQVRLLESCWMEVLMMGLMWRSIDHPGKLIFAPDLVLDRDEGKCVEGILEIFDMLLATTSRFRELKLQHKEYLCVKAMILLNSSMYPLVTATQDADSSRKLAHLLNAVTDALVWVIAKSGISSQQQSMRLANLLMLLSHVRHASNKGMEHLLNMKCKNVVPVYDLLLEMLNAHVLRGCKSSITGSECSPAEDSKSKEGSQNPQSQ
# Procedure, shortened: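 qHTS in ER-beta-UAS-bla HEK293T cells: 6 hr settling, then 16 hr compound at 37C, then LiveBLAzer substrate 2 h at RT before fluorescence reading.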
# [11] = molecular target: Estrogen receptor beta (Homo sapiens) (UniProt Q92731); experiment: qHTS assay to identify small molecule antagonists of the estrogen receptor beta (ER-beta) signaling pathway (AID 1259378; active = well fitted inhibition curve with a large enough effect in the signal ratio in the repeat runs, not every such curve was filed as active; the % refers to the signal ratio); conditions: ER-beta-UAS-bla HEK293T, beta-lactamase FRET ratio, 16 h; series mostly up to 92.4 µM
# Procedure, shortened: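 ER-beta-UAS-bla HEK293T cells in 2% charcoal-stripped FBS medium treated with compound plus 1nM final 17-beta-estradiol for 16 hr at 37C. Beta-lactamase reporter read by FRET substrate fluorescence after 2 hours at room temperature.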
# [12] = qHTS assay to identify small molecule agonists of the androgen receptor (AR) signaling pathway in the presence of an antagonist - cell viability counter screen (AID 1259379); conditions: MDA-kb2 viability, CellTiter-Fluor, 16 h; series mostly up to 92.4 µM;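 also: MDA-kb2 human breast cancer cells carrying an MMTV luciferase reporter; nearly all actives have a fitted effect of over 25% in size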
# Procedure, shortened: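 MDA-kb2 viability measured by CellTiter-Fluor fluorescence in the same wells as the luciferase signal; nilutamide 3.0uM final; 15-point compound titration; 16 hr at 37C.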
# [13] = qHTS assay to identify small molecule antagonists of the estrogen receptor beta (ER-beta) signaling pathway - cell viability counter screen (AID 1259382); conditions: ER-beta-UAS-bla HEK293T viability, CellTiter-Glo luminescence, 16 h; series mostly up to 92.4 µM; also: nearly all actives have a fitted effect of over 55% in size
# Procedure, shortened: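 Readout: luminescence, CellTiter-Glo, same wells as bla assay. System: ER-beta-UAS-bla GripTite HEK293T, 2% charcoal-stripped FBS. Exposure: compounds plus 1nM 17-beta-estradiol, 16 hr, 37C.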
# [14] = molecular target: Estrogen receptor (Homo sapiens) (UniProt P03372); experiment: qHTS assay to identify small molecule agonists of the estrogen receptor alpha (ER-alpha) signaling pathway in the presence of an antagonist (AID 1259383; calls by dose curve; also: top concentration of the series differs between compounds; nearly all actives have a fitted effect of over 15% in size); conditions: VM7Luc4E2 cells, ERE-luciferase, +ICI-182,780, 22 h; series mostly up to 92.4 µM
# Estrogen receptor (Homo sapiens), sequence (P03372 whole entry, looked up): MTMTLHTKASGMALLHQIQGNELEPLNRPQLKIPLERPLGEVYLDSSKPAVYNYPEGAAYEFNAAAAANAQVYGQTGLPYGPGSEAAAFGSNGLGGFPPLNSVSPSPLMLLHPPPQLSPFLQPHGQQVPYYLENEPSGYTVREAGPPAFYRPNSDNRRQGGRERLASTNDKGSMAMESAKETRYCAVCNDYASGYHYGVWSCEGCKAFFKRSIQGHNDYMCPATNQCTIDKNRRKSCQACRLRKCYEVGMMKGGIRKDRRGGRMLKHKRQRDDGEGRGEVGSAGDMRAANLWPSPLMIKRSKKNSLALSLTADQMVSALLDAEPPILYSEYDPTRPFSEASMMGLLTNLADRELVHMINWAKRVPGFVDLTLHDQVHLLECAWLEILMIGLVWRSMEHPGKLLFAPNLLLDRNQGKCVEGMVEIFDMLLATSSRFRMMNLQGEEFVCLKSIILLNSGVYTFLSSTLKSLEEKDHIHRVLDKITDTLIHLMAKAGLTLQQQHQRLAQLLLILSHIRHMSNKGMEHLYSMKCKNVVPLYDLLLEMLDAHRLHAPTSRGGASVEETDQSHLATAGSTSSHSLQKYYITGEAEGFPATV
# Procedure, shortened: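 Quantitative HTS confirmation: compounds titrated at 15 concentrations onto estrogen-deprived VM7Luc4E2 cells carrying a four-ERE luciferase construct, with ICI-182,780 present at 10.0nM final. Signal is luminescence after 22hr exposure.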
# [15] = qHTS assay to identify small molecule agonists or antagonists of the thyroid stimulating hormone receptor (TSHR) signaling pathway - wild type cell line counter screen (AID 1259384; calls by dose curve); conditions: HEK293 wild type, cAMP HTRF counter-screen; series mostly up to 92.4 µM
# Procedure, shortened: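 Wild-type Hek293 cells, 800/well, 18 h at 37C, then compound with Ro20-1724 for 30 min RT. cAMP by HTRF (cAMP-d2/anti-cAMP cryptate), 1 h RT, fluorescence read. 15 concentrations, triplicates.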
# [16] = molecular target: Thyrotropin receptor (Homo sapiens) (UniProt P16473); experiment: qHTS assay to identify small molecule antagonists of the thyroid stimulating hormone receptor (TSHR) signaling pathway (AID 1259385; calls by dose curve; also: nearly all actives have a fitted effect of over 20% in size); conditions: TSHR-HEK293 cAMP HTRF, TSH-stimulated antagonist mode; series mostly up to 92.4 µM
# Thyrotropin receptor (Homo sapiens), sequence (P16473 whole entry, looked up): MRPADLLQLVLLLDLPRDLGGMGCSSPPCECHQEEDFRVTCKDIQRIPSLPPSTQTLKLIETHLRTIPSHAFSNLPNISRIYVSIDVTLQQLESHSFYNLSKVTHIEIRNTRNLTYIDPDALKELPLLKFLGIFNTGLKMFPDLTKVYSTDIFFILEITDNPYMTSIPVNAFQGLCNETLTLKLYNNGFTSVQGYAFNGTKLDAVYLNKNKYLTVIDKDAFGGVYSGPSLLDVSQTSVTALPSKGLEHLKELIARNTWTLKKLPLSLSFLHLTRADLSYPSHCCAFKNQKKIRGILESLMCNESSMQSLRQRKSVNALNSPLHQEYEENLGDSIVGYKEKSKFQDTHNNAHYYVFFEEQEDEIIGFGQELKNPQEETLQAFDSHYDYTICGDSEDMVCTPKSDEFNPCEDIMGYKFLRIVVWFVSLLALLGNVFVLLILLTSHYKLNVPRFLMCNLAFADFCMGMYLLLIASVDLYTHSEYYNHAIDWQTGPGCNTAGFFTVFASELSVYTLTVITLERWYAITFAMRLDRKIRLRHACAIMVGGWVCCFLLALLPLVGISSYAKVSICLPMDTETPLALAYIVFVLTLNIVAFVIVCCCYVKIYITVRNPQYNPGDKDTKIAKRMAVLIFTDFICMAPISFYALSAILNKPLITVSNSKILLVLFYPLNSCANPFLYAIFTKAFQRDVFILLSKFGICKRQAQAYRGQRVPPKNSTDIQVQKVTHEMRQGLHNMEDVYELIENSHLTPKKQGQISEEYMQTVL
# Procedure, shortened: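 TSHR-HEK293 cells (800/well) plated 18 h, then compounds with Ro20-1724 and TSH at 1.5 ng/mL final, 30 min at room temperature. cAMP quantified by HTRF (cAMP-d2/anti-cAMP-cryptate, 1 h); 15 concentrations in triplicate.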
# [17] = molecular target: Estrogen receptor (Homo sapiens) (UniProt P03372); experiment: qHTS assay to identify small molecule antagonists of the estrogen receptor alpha (ER-alpha) signaling pathway using the BG1 cell line in the presence of 0.1 nM 17-beta-estradiol (AID 1259244); conditions: VM7Luc4E2 (BG1) ERE-luciferase, antagonist mode, 0.1 nM E2, 22 h; series mostly up to 92.4 µM; also: nearly all actives have a fitted effect of over 50% in size
# Procedure, shortened: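 Compounds were tested against 0.1 nM (final) 17beta-estradiol in VM7Luc4E2 cells, which express full-length ER-alpha and an ERE-luciferase reporter; luminescence was recorded following 22 h exposure.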
# [18] = qHTS assay to identify small molecule agonists of the estrogen receptor beta (ER-beta) signaling pathway - cell viability counter screen (AID 1259380); conditions: ER-beta-bla HEK293T viability, CellTiter-Glo luminescence, 16 h; series mostly up to 92.4 µM; also: nearly all actives have a fitted effect of over 30% in size
# Procedure, shortened: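 Measured: luminescence from CellTiter-Glo after 30 min at room temperature, added to wells already read for the LiveBLAzer FRET reporter (2 hr substrate); ER-beta-UAS-bla HEK293T cells had 16 hr compound treatment at 37C, 5% CO2.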
Structure (SMILES),outcome [1],outcome [2],outcome [3],Potency [4],outcome [5],Potency [6],Potency [7],outcome [8],Potency [9],outcome [10],Potency [11],Potency [12],Potency [13],Potency [14],Potency [15],Potency [16],Potency [17],Potency [18]
CN1C(=S)CN=C(c2ccccc2)c2cc(Cl)ccc21,inactive,inactive,inactive,inactive,inactive,inactive,inactive,inactive,6.68 µM (active),inactive,inactive,inactive,inactive,inactive,inactive,inactive,–,–
O=C1OC(=O)C2C1C1(Cl)C(Cl)=C(Cl)C2(Cl)C1(Cl)Cl (centres undefined),inactive,inactive,–,inactive,inactive,–,inactive,–,inactive,inactive,inactive,inactive,inactive,inactive,inactive,inactive,inactive,inactive
CN(C)CCc1ccc(O)cc1,inactive,inactive,inactive,inactive,inactive,inactive,inactive,inactive,inactive,–,–,inactive,inactive,–,inactive,inactive,–,–
CCOP(=O)(N=C1SCCS1)OCC,inactive,inactive,–,inactive,inactive,inactive,–,inactive,inactive,–,inactive,inactive,inactive,inactive,inactive,inactive,inactive,–
CC(C)CC(N(C)C)C1(c2ccc(Cl)cc2)CCC1 (centres undefined),inactive,inactive,inactive,inactive,inactive,inactive,inactive,–,inactive,inactive,inactive,inactive,inactive,–,–,–,–,–
O=C(O)c1cccc(Cl)c1,inactive,inactive,–,inactive,inactive,inactive,–,–,inactive,inactive,inactive,inactive,inactive,inactive,inactive,inactive,inactive,–
ClC(Br)Br,inactive,inactive,–,inactive,inactive,inactive,–,inactive,inactive,inactive,inactive,inactive,inactive,inactive,inactive,inactive,inactive,inactive
CCCCc1c(C)nc(NCC)[nH]c1=O,inactive,inactive,–,inactive,inactive,inactive,–,inactive,inactive,inactive,inactive,inactive,inactive,inactive,inactive,inactive,inactive,inactive
CCCCC(=O)Cl,inactive,inactive,–,inactive,inactive,inactive,inactive,inactive,inactive,inactive,inactive,inactive,inactive,–,inactive,inactive,–,–
CCOC(=O)N(C)C(=O)CSP(=S)(OCC)OCC,inactive,inactive,–,inactive,inactive,inactive,inactive,inactive,inactive,–,inactive,inactive,inactive,–,–,–,–,inactive
Nc1cnn(-c2ccccc2)c(=O)c1Cl,inactive,inactive,–,inactive,inactive,inactive,–,inactive,inactive,inactive,inactive,inactive,inactive,inactive,inactive,inactive,inactive,inactive
N#CC(O)c1ccccc1 (centres undefined),inactive,inactive,–,inactive,inactive,inactive,inactive,inactive,inactive,inactive,inactive,inactive,inactive,–,inactive,inactive,–,inactive
CCC(C)n1c(=O)[nH]c(C)c(Br)c1=O (centres undefined),inactive,inactive,–,inactive,inactive,inactive,–,inactive,inactive,inactive,inactive,inactive,inactive,inactive,inactive,–,inactive,inactive
CC(C)(C)OC(=O)c1ncn2c1[C@@H]1CCCN1C(=O)c1c(Br)cccc1-2,inactive,inactive,inactive,inactive,inactive,inactive,inactive,inactive,inactive,–,inactive,–,inactive,–,inactive,inactive,–,–
CCOP(=S)(OCC)SCSP(=S)(OCC)OCC,inactive,inactive,–,inactive,inactive,–,inactive,inactive,inactive,–,–,inactive,inactive,inactive,inactive,–,inactive,–
CCC/C(=N\OCC)C1=C(O)CC(CC(C)SCC)CC1=O (centres undefined),inactive,inactive,–,inactive,inactive,inactive,–,inactive,30.8 µM (active),inactive,inactive,inactive,inactive,inactive,inactive,inactive,inactive,inactive
ClCCOCOCCCl,inactive,inactive,–,inactive,inactive,inactive,inactive,inactive,inactive,inactive,inactive,inactive,inactive,–,inactive,inactive,–,inactive
COC(C)(C)C,inactive,inactive,–,inactive,inactive,inactive,inactive,inactive,inactive,inactive,inactive,inactive,inactive,–,inactive,inactive,–,inactive
CC(C)CP(=S)(S)CC(C)C,inactive,inactive,–,inactive,inactive,inactive,inactive,–,–,–,–,inactive,–,inactive,–,inactive,inactive,–
